Laboratory results published in PubChem BioAssay (NCATS).
Results filed as inconclusive are left out. Calls of active or inactive are those of the source. Unless noted, the call rests on the fitted dose curve; in most records, active means well fitted curve in the direction sought with a large enough effect; inconclusive means small, poorly fitted or top-dose-only effect, or another doubt; inactive means no such curve, though single readings can be large; an effect the other way counts as inactive or inconclusive.

Columns and labels:
[1] = Immunotoxin (HA22) sensitization/mitigation study. Vehicle arm (PBS) (AID 1159510; call rule not given here; further: potency means the concentration at half of the fitted maximal effect)
[2] = qHTS assay for measurement of the activity of small molecule inhibitors on Zika virus induced Caspase-3 activity in human iPSC derived neural progenitor cells (hNPCs) (AID 1224857); further: % of control where 0% means no effect; nearly all actives have a fitted effect of over 65% in size
Summary of the method: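 Caspase-3/7 induction by a 6-hour ZIKV infection was quantified with a luminescent Caspase-Glo 3/7 reagent incubated 30 minutes at room temperature. Compounds were preincubated with hNPCs for 1 hour; inhibition was calculated against uninfected and infected control wells.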

[3] = qHTS assay for measurement of the activity of small molecule inhibitors on Zika virus induced Caspase-3 activity in human astrocytoma cells (AID 1224859);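 further: plate controls were ZIKV-infected untreated cells for no effect and uninfected cells for full effect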
Summary of the method: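 In SNB-19 cells plated at 250 cells/well and grown 16-20 h, compounds were applied 1 h before ZIKV (2 FFU/cell). Six hours later caspase-3/7 luminescence was recorded.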

[4] = qHTS Screen of the MIPE 4.0 Collection Against Ewings Sarcoma (RDES) (AID 1259252); further: nearly all actives have a fitted effect of over 35% in size; further: potency means the concentration at half of the fitted maximal effect
Summary of the method: (§1)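 After a 4 h attachment period in RPMI/5% FBS, cells were pin-dosed with test compounds; DMSO served as negative and 9.2 uM bortezomib (final) as positive control. Luminescent CellTiter-Glo signal at 48 h defined viability.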

[5] = qHTS Screen of the MIPE 4.0 Collection Against Ewings Sarcoma (TC71) (AID 1259253); further: nearly all actives have a fitted effect of over 40% in size; further: potency means the concentration at half of the fitted maximal effect
Summary of the method: as §1

[6] = qHTS Screen of the MIPE 4.0 Collection Against Ewings Sarcoma (TC32) (AID 1259256); further: nearly all actives have a fitted effect of over 45% in size; further: potency means the concentration at half of the fitted maximal effect
Summary of the method: as §1

[7] = qHTS assay to identify small molecule inhibitors of chordoma cells - UCH-1 (AID 1259355); further: on the % scale 0 is the no-effect control and ±100 the full control effect; nearly all actives have a fitted effect of over 55% in size
Summary of the method: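 Seed 800 cells per well; incubate overnight at 37 C, 5% CO2. Add test compounds (15 concentrations), then the auranofin–topoisomerase-agent combination. Incubate 48hr, add CellTiter-Glo, wait 30min, read luminescence.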

[8] = qHTS assay to identify small molecule inhibitors of chordoma cells - UCH-2 (AID 1259356); further: on the % scale 0 is the no-effect control and ±100 the full control effect
[9] = P-glycoprotein substrates identified in KB-8-5-11 adenocarcinoma cell line, qHTS therapeutic library screen (AID 1346987); further: nearly all actives have a fitted effect of over 65% in size; further: potency means the concentration at half of the fitted maximal effect
Summary of the method: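 Steps: plate 500 KB-8-5-11 cells/well in DMEM + 10% FCS (colchicine removed); pin compounds in dose-response; incubate 72 h, 37 degree C, 5% CO2; add CellTiter-Glo, 5 min; read luminescence.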

[10] = NS1 protein of Zika virus - qHTS assay to identify small molecule inhibitors in human HEK 293 cells (AID 1347053);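 further: plate controls were infected untreated cells for no effect and uninfected cells for full effect; nearly all actives have a fitted effect of over 55% in size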
Summary of the method: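 HEK 293; 20 h pre-culture, 37 C/5% CO2; cpd 1 h pre-infection; ZIKV MR766, MOI = 0.5, 24 h, 37 C; TR-FRET NS1 readout (two anti-NS1 Abs); norm. to no-virus vs infected.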

[11] = Immunotoxin (SS1P) sensitization/mitigation study. Vehicle arm (DMEM) (AID 1159513; call rule not given here; further: potency means the concentration at half of the fitted maximal effect)
[12] = qHTS Screen of the MIPE 4.0 Collection Against Ewings Sarcoma (EW8) (AID 1259255);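 further: 100% = DMSO-treated cells and 0% = medium-only wells without cells; nearly all actives have a fitted effect of over 35% in size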
Summary of the method: as §1

[13] = P-glycoprotein substrates identified in KB-3-1 adenocarcinoma cell line, qHTS therapeutic library screen (AID 1346986); conditions: KB-3-1 parental cells viability, CellTiter-Glo, 72 h; at 44.5 µM (top of the series) unless noted; further: nearly all actives have a fitted effect of over 60% in size
Summary of the method: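 Cells seeded 500/well in DMEM/10% FCS; compounds pinned in dose-response; 72 h incubation; CellTiter-Glo added, 5 min, luminescence. KB-8-5-11 run ±tariquidar to test reversal of P-gp resistance.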

[14] = Natriuretic polypeptide receptor (hNpr1) antagonism - Pilot counterscreen GloSensor control cell line (AID 1347045; calls by dose curve; further: on the % scale 0 is the no-effect control and ±100 the full control effect)
Summary of the method: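 Luminescence was read before and 20 min after adding 50 uM SNP, which stimulates soluble guanylyl cyclase. The HEK293 cells expressing the GloSensor cGMP sensor had been preloaded with 2% reagent for 2 h and treated with compound.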

[15] = biological target: Atrial natriuretic peptide receptor 1 (Homo sapiens) (UniProt P16066); assay: Natriuretic polypeptide receptor (hNpr1) antagonism - Pilot screen (AID 1347049; calls by dose curve;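 further: agonist-evoked cGMP luminescence read 20 min after hNppA addition; on the % scale 0 is the no-effect control and ±100 the full control effect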)
Atrial natriuretic peptide receptor 1 (Homo sapiens), sequence (P16066 whole entry, looked up): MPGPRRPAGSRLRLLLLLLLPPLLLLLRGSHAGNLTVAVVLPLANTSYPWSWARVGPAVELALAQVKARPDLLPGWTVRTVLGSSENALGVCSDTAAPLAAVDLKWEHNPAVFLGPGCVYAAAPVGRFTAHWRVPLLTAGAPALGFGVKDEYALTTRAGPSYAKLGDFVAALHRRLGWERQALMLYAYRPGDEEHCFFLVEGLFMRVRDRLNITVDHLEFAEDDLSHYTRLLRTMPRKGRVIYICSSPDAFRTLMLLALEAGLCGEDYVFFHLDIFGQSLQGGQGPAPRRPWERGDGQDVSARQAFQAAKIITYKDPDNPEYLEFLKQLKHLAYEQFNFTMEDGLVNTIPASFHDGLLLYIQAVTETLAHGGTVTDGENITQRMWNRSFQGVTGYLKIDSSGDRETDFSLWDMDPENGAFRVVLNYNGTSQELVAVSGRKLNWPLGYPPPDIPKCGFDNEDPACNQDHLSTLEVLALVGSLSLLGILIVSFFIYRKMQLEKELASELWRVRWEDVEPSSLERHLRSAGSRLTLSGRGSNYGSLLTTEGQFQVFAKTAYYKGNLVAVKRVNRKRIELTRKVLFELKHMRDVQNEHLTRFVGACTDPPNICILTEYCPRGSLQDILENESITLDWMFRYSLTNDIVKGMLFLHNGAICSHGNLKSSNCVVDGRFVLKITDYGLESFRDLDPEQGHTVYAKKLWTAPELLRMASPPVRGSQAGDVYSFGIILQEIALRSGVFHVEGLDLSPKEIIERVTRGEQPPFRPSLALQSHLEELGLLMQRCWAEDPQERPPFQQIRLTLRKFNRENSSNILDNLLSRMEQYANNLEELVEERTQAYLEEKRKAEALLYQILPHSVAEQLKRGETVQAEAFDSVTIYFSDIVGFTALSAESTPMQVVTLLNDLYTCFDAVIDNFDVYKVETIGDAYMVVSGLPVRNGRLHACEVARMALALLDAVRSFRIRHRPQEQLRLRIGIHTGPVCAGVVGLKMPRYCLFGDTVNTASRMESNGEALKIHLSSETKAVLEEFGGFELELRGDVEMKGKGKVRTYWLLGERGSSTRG
Summary of the method: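 Readout is cGMP-driven firefly luciferase luminescence in HEK293 cells carrying hNpr1 and a PDE5-domain GloSensor, read before and 20 min after 0.1 nM hNppA stimulation. Cells had 2% substrate reagent for 2 h and test compound for 30 min.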

[16] = biological target: T1, Tyrosine-protein phosphatase non-receptor type substrate 1 (Homo sapiens) + Leukocyte surface antigen CD47 (Homo sapiens) (UniProt P78324+Q08722); assay: CD47-SIRPalpha protein protein interaction - LANCE assay qHTS validation (AID 1347057; active means well fitted curve in the direction sought with a large enough effect in the signal ratio, with a control signal flat, not every such curve was filed as active; the % refers to the signal ratio; further: 0% is about no effect)
T1 sequence (P78324 whole entry, looked up): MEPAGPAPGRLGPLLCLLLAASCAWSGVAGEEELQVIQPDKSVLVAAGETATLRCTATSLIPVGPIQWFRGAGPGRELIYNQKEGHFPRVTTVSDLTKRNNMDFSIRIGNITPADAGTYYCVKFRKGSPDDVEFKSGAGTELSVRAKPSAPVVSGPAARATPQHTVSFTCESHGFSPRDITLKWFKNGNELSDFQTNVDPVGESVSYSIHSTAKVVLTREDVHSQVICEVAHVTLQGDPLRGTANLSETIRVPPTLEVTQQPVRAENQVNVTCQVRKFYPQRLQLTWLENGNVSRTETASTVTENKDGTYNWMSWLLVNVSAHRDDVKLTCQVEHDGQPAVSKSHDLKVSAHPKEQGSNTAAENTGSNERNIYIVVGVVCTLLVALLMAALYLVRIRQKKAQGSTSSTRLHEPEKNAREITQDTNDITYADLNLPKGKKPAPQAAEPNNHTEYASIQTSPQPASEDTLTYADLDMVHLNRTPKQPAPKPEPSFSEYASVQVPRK
T1 sequence (Q08722 whole entry, looked up): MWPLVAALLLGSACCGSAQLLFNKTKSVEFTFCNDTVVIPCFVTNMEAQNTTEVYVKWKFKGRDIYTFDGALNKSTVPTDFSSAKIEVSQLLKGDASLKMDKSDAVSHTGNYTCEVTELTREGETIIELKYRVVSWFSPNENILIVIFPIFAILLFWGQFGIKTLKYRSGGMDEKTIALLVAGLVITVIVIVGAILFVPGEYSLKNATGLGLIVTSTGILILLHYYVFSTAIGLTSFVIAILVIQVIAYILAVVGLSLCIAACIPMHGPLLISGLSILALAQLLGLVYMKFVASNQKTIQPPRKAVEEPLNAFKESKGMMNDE
Summary of the method: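 First, His-tagged CD47 and Eu-labelled anti-His antibody met the compound for 30 min; next, site-specifically biotinylated SIRPalpha was added for 30 min; finally streptavidin-APC was added before reading the TR-FRET ratio.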

[17] = biological target: T1, Tyrosine-protein phosphatase non-receptor type substrate 1 (Homo sapiens) + Leukocyte surface antigen CD47 (Homo sapiens); assay: CD47-SIRPalpha protein protein interaction - HTRF assay qHTS validation (AID 1347058; active means well fitted curve in the direction sought with a large enough effect in the signal ratio, not every such curve was filed as active; the % refers to the signal ratio;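 further: recombinant soluble extracellular CD47 with His tag and biotinylated SIRPalpha domains; 0% is about no effect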)
Summary of the method: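 TR-FRET read (Ch1/Ch2 ratio) of soluble extracellular CD47 and Avi-biotinylated SIRPalpha domains in PBS pH 7.4 with 0.05% IGEPAL; 7-point compound titration. Sequential 30 min room-temperature steps; non-biotinylated SIRPalpha as control inhibitor.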

COc1cc2c(Nc3ccc(Br)cc3F)ncnc2cc1OCC1CCN(C)CC1
active: Potency [1] 20.9 µM

C[C@](O)(CS(=O)(=O)c1ccc(F)cc1)C(=O)Nc1ccc(C#N)c(C(F)(F)F)c1
active: Potency [4] 1.87 µM | Potency [5] 3.72 µM | Potency [6] 4.69 µM | Potency [9] 14.6 µM
inactive: outcome [2] | outcome [3] | outcome [7] | outcome [8] | outcome [10]

CO[C@H]1C[C@@H]2CC[C@@H](C)[C@@](O)(O2)C(=O)C(=O)N2CCCC[C@@H]2C(=O)O[C@H]([C@H](C)C[C@@H]2CC[C@H](OCCO)[C@H](OC)C2)CC(=O)[C@H](C)C=C(C)[C@@H](O)[C@@H](OC)C(=O)[C@H](C)C[C@H](C)C=CC=CC=C1C
active: Potency [11] 23.5 µM

CN1C(=O)COc2c(C(=O)NC3CN4CCC3CC4)cc(Cl)cc21 (centres undefined)
inactive: outcome [2] | outcome [3] | Potency [4] | Potency [5] | outcome [12] | Potency [6] | outcome [7] | outcome [8] | Potency [9] | outcome [10]

C[C@]12CC[C@@H]3c4ccc(OC(=O)N(CCCl)CCCl)cc4CC[C@H]3[C@@H]1CC[C@@H]2OP(=O)(O)O
inactive: outcome [2] | outcome [3] | Potency [4] | Potency [5] | outcome [12] | Potency [6] | outcome [13] | Potency [9] | outcome [10]

Nc1nc2[nH]cc(CCc3ccc(C(=O)N[C@@H](CCC(=O)O)C(=O)O)cc3)c2c(=O)[nH]1
active: Potency [1] 0.059 µM | Potency [11] 0.187 µM

CN1C(=O)CCS(=O)(=O)C1c1ccc(Cl)cc1 (centres undefined)
inactive: outcome [2] | outcome [3] | outcome [12] | outcome [7] | outcome [8] | Potency [9] | outcome [14] | outcome [15] | outcome [10] | outcome [16] | outcome [17]

NC(=O)CS(=O)C(c1ccccc1)c1ccccc1 (centres undefined)
inactive: outcome [2] | outcome [3] | outcome [7] | outcome [8] | Potency [9] | outcome [10]

CC(C)(C)NCC(O)c1ccccc1Cl (centres undefined)
inactive: outcome [2] | outcome [3] | activity, negative = inhibition [7] 11.9% [at 9.21 µM] | outcome [8] | Potency [9] | outcome [14] | outcome [15] | outcome [10] | outcome [16] | outcome [17]

N#Cc1ccc(C(c2ccc(C#N)cc2)n2cncn2)cc1
inactive: Potency [11]

C=C(C)[C@H]1CN[C@H](C(=O)O)[C@H]1CC(=O)O
inactive: outcome [2] | outcome [3] | outcome [7] | outcome [8] | Potency [9] | outcome [15] | outcome [10] | outcome [16] | outcome [17]

COC(=O)[C@@H](N)CCCN/C(N)=N/[N+](=O)[O-]
inactive: outcome [2] | outcome [3] | outcome [7] | outcome [8] | Potency [9] | outcome [10]

O=C1c2ccccc2C(=O)C1C(=O)C(c1ccccc1)c1ccccc1
inactive: outcome [2] | outcome [3] | outcome [7] | outcome [8] | outcome [10]

CN1C(=O)NC(=O)C(C)(C2=CCCCC2)C1=O (centres undefined)
inactive: outcome [2] | outcome [3] | outcome [7] | outcome [8] | Potency [9] | outcome [10]

C[C@]12CCC(=O)C=C1CC[C@@H]1[C@@H]2CC[C@]2(C)C(=O)CC[C@@H]12
inactive: outcome [2] | outcome [3] | outcome [7] | outcome [8] | outcome [10]

CCOC(=O)CC(SP(=S)(OC)OC)C(=O)OCC (centres undefined)
inactive: outcome [2] | outcome [3] | outcome [7] | outcome [8] | Potency [9] | outcome [10]

CCC1(CC)C(=O)C=CNC1=O
inactive: outcome [2] | outcome [3] | outcome [7] | outcome [8] | Potency [9] | outcome [10]

O=C1CN=C(c2ccccc2)c2cc([N+](=O)[O-])ccc2N1
inactive: outcome [2] | outcome [3] | outcome [7] | outcome [8] | Potency [9] | outcome [10]

[N-]=[N+]=CC(=O)OC[C@H](N)C(=O)O
inactive: outcome [2] | outcome [3] | outcome [8] | Potency [9] | outcome [10]

COc1ccc2c(c1OC)C(=O)O[C@H]2[C@@H]1c2cc3c(cc2CCN1C)OCO3
inactive: outcome [2] | outcome [3] | outcome [8] | Potency [9] | outcome [14] | outcome [15] | outcome [10] | outcome [16] | outcome [17]

CC(C)c1c(CN(C)C(C)Cc2ccccc2)n(C)n(-c2ccccc2)c1=O (centres undefined)
inactive: outcome [2] | outcome [3] | outcome [7] | outcome [8] | outcome [10]

C[C@]12CC[C@@H]3c4ccc(OC(=O)N(CCCl)CCCl)cc4CC[C@H]3[C@@H]1CC[C@@H]2O
inactive: outcome [2] | outcome [3] | outcome [7] | outcome [8] | outcome [10]

C[C@@H](N)[C@@H](O)c1ccccc1
inactive: outcome [2] | outcome [3] | outcome [7] | outcome [8] | Potency [9] | outcome [10]

COC1CC(=C(c2cccs2)c2cccs2)C[N+](C)(C)C1 (centres undefined)
inactive: outcome [2] | outcome [3] | outcome [7] | outcome [8] | Potency [9] | outcome [10]

NCCc1ccc(O)cc1
inactive: outcome [2] | outcome [3] | outcome [8] | Potency [9] | outcome [14] | outcome [15] | outcome [10] | outcome [16] | outcome [17]
